TEAD-YAP inh – TEAD-YAP interaction inhibition | HEK-TIYL cells, TEAD-Gal4/YAP UAS-luciferase luminescence | inhibition, % at 9.12 µM | actives 1.4% (n = 640,000) | AID 1259422; in the data active = inhibition above about 32%;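 also: 0% = median of test compound wells and 100% = reference inhibitor wells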
MITF inh – inhibitors of human MITF; O75030; AlphaScreen MITF homodimerization, bead proximity signal; inhibition, % at 2.6 µM; actives 0.91% (n = 650,000); in the data active = inhibition above about 50%;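 also: 0% = vehicle wells with protein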
GPR151 ag – activates the human receptor GPR151. Q8TDV0. PathHunter beta-arrestin GPR151 cells, luminescence. activation, % at 11.2 µM. actives 1% (n = 650,000). AID 1508602; in the data active = activation above about 4.9%;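 also: 0% = median of compound wells and 100% = cells with positive control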
FBW7 act – human FBW7 E3 ligase activation, primary screen; Q969H0; normalized activity (activation), % at 26.1 µM; actives 0.13% (n = 650,000); AlphaScreen FBW7–phospho-cyclin E peptide binding, activator screen; in the data active = normalized activity above about 1.9%;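 also: purified mutant Fbw7 with reduced substrate affinity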
Target sequence (Q969H0 whole entry, looked up): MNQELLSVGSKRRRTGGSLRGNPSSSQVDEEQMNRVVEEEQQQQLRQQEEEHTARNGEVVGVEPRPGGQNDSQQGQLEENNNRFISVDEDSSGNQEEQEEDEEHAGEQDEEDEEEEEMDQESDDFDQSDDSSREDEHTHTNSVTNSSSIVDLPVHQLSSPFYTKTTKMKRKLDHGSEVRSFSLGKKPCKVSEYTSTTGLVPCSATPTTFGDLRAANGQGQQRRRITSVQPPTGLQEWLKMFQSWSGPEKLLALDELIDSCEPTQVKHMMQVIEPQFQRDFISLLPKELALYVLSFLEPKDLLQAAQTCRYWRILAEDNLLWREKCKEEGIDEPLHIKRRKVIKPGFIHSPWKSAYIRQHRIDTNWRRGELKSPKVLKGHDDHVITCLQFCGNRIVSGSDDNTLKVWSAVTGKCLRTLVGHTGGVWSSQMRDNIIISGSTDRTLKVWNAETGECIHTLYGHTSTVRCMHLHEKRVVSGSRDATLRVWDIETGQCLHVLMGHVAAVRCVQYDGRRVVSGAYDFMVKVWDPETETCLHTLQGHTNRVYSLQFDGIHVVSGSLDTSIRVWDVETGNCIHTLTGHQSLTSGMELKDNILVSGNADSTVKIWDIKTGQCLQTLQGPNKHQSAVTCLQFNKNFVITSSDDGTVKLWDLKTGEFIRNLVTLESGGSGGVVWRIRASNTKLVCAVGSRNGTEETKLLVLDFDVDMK
GPR151 confirm – human GPR151 activation, confirmation screen | shares compounds with GPR151 ag | GPR151 PathHunter beta-arrestin cells, luminescence, 90 min; % of EA-reagent control over plate median | activation, % at 11.2 µM | 6,700 tested, under 10 active;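 active = mean percent activation across replicates above the confirmation screen cutoff of 4.91%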
GPR119 ag – counter-screen for GPR151 activators: effect on human GPR119 | activation, % at 11.2 µM | shares compounds with GPR151 ag | actives 0.3% (n = 6,700) | GPR119 PathHunter beta-arrestin cells, luminescence, 90 min; 0 = compound-well median, 100 = enzyme-acceptor control;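 active = mean percent activation in the counterscreen above 29.09%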;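 also: counterscreen on off-target GPR119 to flag nonselective hits from the GPR151 activator screen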
* marks the source's active call; other numbers are inactive results; / = not tested or not shown; ! = a repeat was not active. In the library only some 3.5% were active in any assay of this set; here they are far more common.

SMILES	TEAD-YAP inh	MITF inh	GPR151 ag	FBW7 act	GPR151 confirm	GPR119 ag
COC(=O)c1ccc(CN(c2ccccc2)S(=O)(=O)c2ccccc2)cc1	-0.7	1.9	-0.1	-0.1	/	/
Cc1cc(N2CCN(C(=O)c3ccc(Cl)cc3Cl)CC2)c(F)cc1[N+](=O)[O-]	6.3	2.1	6.8*	-0.1	0.6	6.4
COc1ccc(C(=O)OCCCOC(=O)c2ccc(OC)cc2OC)c(OC)c1	-21.0	24.1	5.9*	0.3	1.4	7.6
C=CCNC(=O)CN1CCC(O)(c2ccccc2)CC1	8.0	15.5	-1.2	1.0	/	/
CC(=O)CC(=O)Nc1ccnn1-c1ccccc1	1.4	-16.7	-1.2	-0.1	/	/
COc1cc(NC(=O)c2cccc(-n3ncc4cc(Nc5ccccc5Cl)ccc43)c2)cc(OC)c1OC	23.4	-4.3	-0.8	0.2	/	/
CS(=O)(=O)N(CC(=O)Nc1ccccc1F)c1cccc(Br)c1	5.3	-1.8	-0.2	-0.1	/	/
O=c1[nH]c(O)c(C=NCc2ccc(Cl)c(Cl)c2)c(=O)[nH]1	10.8	3.4	0.5	-0.1	/	/
COc1cc(OC)c(NC(=O)Nc2noc3c2COc2ccccc2-3)cc1Cl	6.9	3.3	5.2*	0.1	0.9	-0.7
CC(C)(C)c1ccc(OCC(=O)Nc2ccc(OCC(=O)O)cc2)cc1	7.0	10.6	5.2*	0.0	-0.1	3.9
OCCCNc1ccc2ncc(-c3cccc4ccccc34)n2n1	18.3	7.3	0.9	0.0	/	/
CCNS(=O)(=O)c1ccc(NC(=O)c2ccc([N+](=O)[O-])cc2)cc1	1.4	24.1	5.1*	0.1	0.2	1.8
CCOC(=O)c1c(NC(=O)CN2CCOCC2)sc2c1CCCCC2	-7.2	-1.2	-0.3	-0.1	/	/
CC(=O)Nc1ccc(OC(=O)N2CCC(C)CC2)cc1	23.3	7.0	5.3*	0.2	0.8	0.8
O=c1[nH]c2cc(Cl)c(Cl)cc2[nH]c1=O	-16.7	22.4	5.5*	0.2	-1.0	-4.2
Cc1ccccc1Nc1nc(N)nc(COC(=O)c2cc(=O)c3ccccc3o2)n1	-9.6	1.7	8.0*	-0.2	-0.9	-1.1
Cc1cc(NC2CCN(Cc3ccccc3)CC2)nc(NCCN2CCOCC2)n1	5.0	-11.7	1.2	-0.1	/	/
CCN(CC)c1ccc(/C=N/N2C(=O)c3ccccc3C2=O)c(O)c1	3.8	-71.6	8.3*	0.2	-0.3	2.2
O=c1cc(N2CCOCC2)oc2c(-c3ccccc3)cccc12	-6.7	4.6	5.4*!	0.1	-0.3	-5.8
Cc1cc(OC(C)C(=O)NNC(=O)Nc2cccc(Cl)c2Cl)ccc1[N+](=O)[O-] (stereo not given)	-5.6	18.5	6.1*	0.5	-0.4	4.1
CC(=O)c1ccc(NC(=O)NCc2ccc(Cl)cc2Cl)cc1	-4.9	-2.5	-0.4	0.0	/	/
CCOC(=O)C1CCN(C(=O)C(C)(C)Oc2ccc(Cl)cc2)CC1	-2.0	-1.4	5.7*	0.3	0.3	7.3
O=[N+]([O-])c1cc(CNCc2ccccc2)ccc1N1CCCCC1	-45.2	43.6	5.6*	-0.4	0.9	6.0
Cc1cc(N)c2ccccc2[n+]1CCCCCCCCCCCCCC[n+]1c(C)cc(N)c2ccccc21	84.3*	-16.1	6.6*	0.0	0.6	-6.4
O=C(O)CCN1C(=O)CSC1=S	9.8	5.5	0.8	0.0	/	/
SMILES	TEAD-YAP inh	MITF inh	GPR151 ag	FBW7 act	GPR151 confirm	GPR119 ag
COC(=O)c1c(NC(=O)COc2cc(Cl)ccc2Cl)sc2c1CCCC2	7.1	11.5	-1.2	0.0	/	/
Clc1nc(NCc2nc3ccccc3[nH]2)c2ncn(-c3ccccc3)c2n1	2.9	-7.9	1.7	0.1	/	/
CC1Sc2ccccc2N(Cc2ccc(C(F)(F)F)nc2)C1=O (stereo not given)	-2.7	9.4	5.4*	0.6	0.4	10.8
O=C(Cn1cnc2scc(-c3ccccc3)c2c1=O)Nc1cccc(Cl)c1	17.5	3.3	-1.5	0.0	/	/
COc1ccc(NC(=O)Nc2ccc(C(=O)N3CCCCC3)cc2)cc1	-4.3	14.4	11.7*	0.7	0.8	2.8
O=C(O)c1ccc(-c2cnn(-c3ccccc3)c2)nc1	-8.6	2.6	-9.7	0.1	/	/
O=C(Cc1ccc(-c2ccccc2)cc1)N1CCCCC1	-30.5	5.4	-0.2	-0.1	/	/
O=C(CSc1ccc2nnc(-c3cccnc3)n2n1)Nc1cccc([N+](=O)[O-])c1	1.6	1.4	-1.7	0.2	/	/
CC(=O)Nc1nnc(-c2cccc([N+](=O)[O-])c2)s1	17.9	13.9	-2.3	0.4	/	/
CCC(CC)NC(=O)COC(=O)c1cc(OC)c(OC)cc1[N+](=O)[O-]	5.1	-5.9	5.0*	-0.1	0.0	2.5
NC(=O)c1c(NC(=O)CCN2C(=O)c3ccccc3C2=O)sc2c1CCC2	5.8	14.6	-1.7	0.1	/	/
Fc1cccc(-c2nc3cccnc3nc2-c2cccc(F)c2)c1	13.2	1.6	-0.5	0.0	/	/
NC(=O)c1ccc(-c2ccc3c(-c4ccc(N5CCNCC5)cc4)[nH]nc3n2)cc1	-38.5	0.2	5.9*	0.8	0.0	2.7
O=C(CCCn1c(SCc2nc3ccccc3[nH]2)nc2ccsc2c1=O)NCCc1ccccc1	-6.1	2.6	-1.4	0.1	/	/
COc1cccc(C2C3=C(CC(C)(C)CC3=O)Nc3ccccc3N2C(=O)C(C)C)c1 (stereo not given)	3.0	16.6	0.6	0.0	/	/
COC(=O)Cn1c(=S)[nH]c2ccccc2c1=O	9.9	8.1	-0.9	0.1	/	/
CCOc1ccc(CCNC(=O)c2cn(-c3ccc(OC)cc3)c(=O)c3ccccc23)cc1	10.8	-49.4	7.0*	-0.1	-0.2	-6.1
O=C(NC(=S)NCc1ccccc1)c1ccccc1F	0.1	-10.1	7.0*	0.3	0.5	0.4
O=C(CSCc1ccc(Cl)cc1)NCCSCc1ccco1	-3.1	5.4	7.8*	0.0	-0.7	-15.8
O=C(CCS(=O)(=O)c1cc2c(cc1Cl)NC(=O)CO2)Nc1ccc(F)cc1F	-2.8	7.0	5.5*	0.1	-1.0	-13.7
COc1cccc(N2C(=O)/C(=C/c3ccc([N+](=O)[O-])s3)C(=O)NC2=S)c1	6.7	22.2	-1.5	0.8	/	/
Cc1cc(O)c2c(c1)C(=O)c1cccc(O)c1C2=O	-2.5	15.4	0.0	-0.3	/	/
CCOc1cc2c3c(c1)C1(OCCO1)C(=O)N3C(C)(C)CC2C (stereo not given)	-7.4	-4.3	5.9*	0.0	-0.7	-2.2
Oc1c(Br)cc(/C=C/c2ccc3cccc(O)c3n2)cc1Br	17.1	7.0	-0.8	0.3	/	/
CC(C)CC(NC(=O)c1ccccc1)C(=O)OCc1ccccc1 (stereo not given)	4.0	14.6	5.6*	0.3	-0.8	-3.6

From PubChem BioAssay
